Reference: PubChem BioAssay AID1159580 (chemical genetic matrix, 2015)
Hit rate of the full screen: of about 5,500 compounds, about 2,000 (36%) were called active. Roughly 18% stayed inconclusive and do not appear here. Cut-off read from the data, not from the text of the source: active = normalized growth mostly below about 0.91 (no sharp cut-off); inconclusive = no clear call, values can overlap the other calls; inactive = mostly above about 0.92. Some of the results follow.

Assay: chemical genetic growth profiling, strain panel (AID 1159580);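 note: tested at 20 µM; growth read once vehicle control cultures reached saturation at 30 °C; 1 = growth at the plate median or of vehicle wells; lower values mean less growth of the strain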
Conditions: S. cerevisiae deletion strains, growth OD

Measured: normalized growth

COc1cc(O)c2c(=O)c(O)c(-c3ccc(O)c(O)c3)oc2c1
active: locus YAL021C, strain ccr4, active compounds read low 0.466 | locus YAL026C, strain drs2, active compounds read low 0.678 | locus YAL030W, strain snc1, active compounds read low 0.886 | locus YBL061C, strain skt5, active compounds read low 0.794 | locus YBR009C, strain hhf1, active compounds read low 0.773 | locus YBR023C, strain chs3, active compounds read low 0.693 | locus YBR231C, strain swc5, active compounds read low 0.72 | locus YBR279W, strain paf1, active compounds read low 0.829 | locus YCL011C, strain gbp2, active compounds read low 0.803 | locus YCL016C, strain dcc1, active compounds read low 0.865 | locus YCL069W, strain vba3, active compounds read low 0.846 | locus YCR088W, strain abp1, active compounds read low 0.912 | locus YDR069C, strain doa4, active compounds read low 0.467 | locus YDR137W, strain rgp1, active compounds read low 0.659 | locus YDR297W, strain sur2, active compounds read low 0.787 | locus YDR334W, strain swr1, active compounds read low 0.755 | locus YDR335W, strain msn5, active compounds read low 0.761 | locus YEL003W, strain gim4, active compounds read low 0.795 | locus YEL037C, strain rad23, active compounds read low 0.823 | locus YEL061C, strain CIN8 (second series), active compounds read low 0.907 | locus YER015W, strain faa2, active compounds read low 0.66 | locus YER016W, strain bim1, active compounds read low 0.895 | locus YER111C, strain swi4, active compounds read low 0.793 | locus YER155C, strain BEM2 (second series), active compounds read low 0.789 | locus YFR010W, strain ubp6, active compounds read low 0.736 | locus YGL173C, strain kem1, active compounds read low 0.657 | locus YGL253W, strain hxk2, active compounds read low 0.693 | locus YHR013C, strain ard1, active compounds read low 0.808 | locus YHR027C, strain rpn1, active compounds read low 0.549 | locus YHR129C, strain ARP1, active compounds read low 0.875 | locus YHR142W, strain chs7, active compounds read low 0.622 | locus YJL092W, strain hpr5, active compounds read low 0.885 | locus YJL095W, strain BCK1 (second series), active compounds read low 0.746 | locus YJL129C, strain trk1, active compounds read low 0.867 | locus YJL164C, strain tpk1, active compounds read low 0.723 | locus YJL166W, strain qcr8, active compounds read low 0.819 | locus YJL187C, strain SWE1 (second series), active compounds read low 0.776
inactive: locus YAL013W, strain DEP1, active compounds read low 0.998 | locus YBR021W, strain FUR4, active compounds read low 1.01 | locus YBR171W, strain sec66, active compounds read low 0.932 | locus YBR229C, strain ROT2, active compounds read low 0.987 | locus YCL029C, strain bik1, active compounds read low 1.01 | locus YDL005C, strain med2, active compounds read low 1 | locus YDL035C, strain GPR1, active compounds read low 0.931 | locus YDL040C, strain nat1, active compounds read low 0.988 | locus YDL074C, strain BRE1, active compounds read low 0.822 | locus YDL101C, strain DUN1, active compounds read low 0.911 | locus YDL185W, strain tfp1, active compounds read low 0.995 | locus YDL192W, strain arf1, active compounds read low 0.986 | locus YDR001C, strain nth1, active compounds read low 0.954 | locus YDR101C, strain arx1, active compounds read low 0.992 | locus YDR159W, strain sac3, active compounds read low 0.891 | locus YDR162C, strain NBP2, active compounds read low 0.948 | locus YDR195W, strain ref2 1.02 | locus YDR318W, strain mcm21, active compounds read low 0.986 | locus YDR388W, active compounds read low 1.01 | locus YDR392W, strain spt3, active compounds read low 0.838 | locus YDR502C, strain sam2, active compounds read low 0.981 | locus YEL061C, strain CIN8, active compounds read low 0.966 | locus YER110C, active compounds read low 1.03 | locus YER155C, strain BEM2, active compounds read low 1.01 | locus YER167W, strain BCK2, active compounds read low 1.02 | locus YGL078C, strain dbp3, active compounds read low 1.01 | locus YGL086W, strain mad1, active compounds read low 0.933 | locus YGL167C, strain pmr1, active compounds read low 0.949 | locus YGL227W, strain vid30, active compounds read low 1.01 | locus YGL240W, strain doc1, active compounds read low 0.961 | locus YGL248W, strain PDE1, active compounds read low 0.915 | locus YGR135W, strain pre9, active compounds read low 0.984 | locus YGR252W, strain gcn5, active compounds read low 1.03 | locus YHR030C, strain SLT2, active compounds read low 0.971 | locus YHR079C, strain IRE1 (second series), active compounds read low 1.02 | locus YHR094C, strain hxt1, active compounds read low 1.02 | locus YHR200W, strain rpn10, active compounds read low 0.997 | locus YIL066C, strain RNR3, active compounds read low 0.974 | locus YIL073C, strain SPO22, active compounds read low 0.925 | locus YIL125W, strain kgd1, active compounds read low 0.981 | locus YIR030C, strain dcg1, active compounds read low 1.01 | locus YJL095W, strain BCK1, active compounds read low 0.822 | locus YJL115W, strain asf1, active compounds read low 0.968 | locus YJL134W, strain LCB3, active compounds read low 0.986 | locus YJL154C, strain vps35, active compounds read low 0.957 | locus YJL168C, strain set2, active compounds read low 1.03 | locus YJR043C, strain POL32, active compounds read low 0.896
